We go through 31 molecules from PubChem BioAssay (NCATS).

Test [1] addresses Cytochrome P450 3A4 (Homo sapiens) (UniProt P08684). In words: qHTS Assay for Inhibitors and Substrates of Cytochrome P450 3A4 (AID 884). Also: % is scaled to controls: 0 for no effect and ±100 for the full control effect; nearly all actives have a fitted effect of over 50% in size. The gist of the method: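 Luminescent readout of luciferin produced by CYP3A4 (20 nM) dealkylation of Luciferin-PPXE, 25 uM (its KM). NADPH-driven reaction ran 60 min at RT after 10 min compound preincubation; data scaled to 57 uM ketoconazole as 100% inhibition.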

Test [2] has as its target Cytochrome P450 2C9 (Homo sapiens) (UniProt P11712). In words: qHTS Assay for Inhibitors and Substrates of Cytochrome P450 2C9 (AID 883). Also: nearly all actives have a fitted effect of over 60% in size. Also: potency is read from the fitted curve at half-maximal effect. Put shortly:
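CYP2C9 deoxyluciferin hydroxylation, 37C, 60 min with NADPH regeneration; 10nM enzyme, 100uM Luciferin-H (KM). Glo detection reagent stopped reaction; luminescence normalized to sulphaphenazole (57uM) full inhibition.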

A short description of test [3]: qHTS Assay for Identification of Small Molecule Antagonists for NFkB Signaling Pathway (AID 895; active = well fitted inhibition curve with a large enough effect in the signal ratio, with a control signal flat, not every such curve was filed as active; the % refers to the signal ratio; also: potency is read from the fitted curve at half-maximal effect). The gist of the method:
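NFkB-bla ME-180 cervical carcinoma cells with beta-lactamase reporter under NFkB response element; compounds added, then TNF alpha at 10 pM final (EC50), 5 h at 37 C. LiveBLAzer substrate 2 h, room temperature; emission 460/530 nm at 405 nm excitation.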

Test [4] concerns the target Muscarinic acetylcholine receptor M1 (Rattus norvegicus) (UniProt P08482). In words: qHTS Assay for Antagonists of Acetylcholine Muscarinic M1 Receptor: Kinetic Measurement of Intracellular Calcium Response (AID 943). Also: nearly all actives have a fitted effect of over 75% in size. Also: potency is read from the fitted curve at half-maximal effect. The gist of the method: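 Read-out: peak over basal Fluo-4 fluorescence, kinetic at 1 Hz for 4 min after EC80 carbachol (100 nM final). Rat M1-CHO cells, dye loaded 1 h at 37C, compound added 10 min before agonist.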

For test [5] the target is unchanged. In words: qHTS Assay for Antagonists of Acetylcholine Muscarinic M1 Receptor: Measurement of IP-One Response (AID 944). Also: nearly all actives have a fitted effect of over 75% in size. Put shortly: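 Read-out: HTRF competition between d2-IP1 and Eu-cryptate anti-IP1 antibody, emission 620 and 665 nm. Stimulus was carbachol, EC80 (200 nM), for 30 min in M1-CHO cells (rat receptor), after 10 min compound pre-treatment.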
The target in test [6] is Cytochrome P450 2D6 (Homo sapiens) (UniProt P10635). As to the kind of experiment: qHTS Assay for Inhibitors and Substrates of Cytochrome P450 2D6 (AID 891). Also: nearly all actives have a fitted effect of over 60% in size. Also: potency is read from the fitted curve at half-maximal effect. Put shortly:
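Luminescent read-out of luciferin formed by 5 nM human CYP2D6 demethylating 30 uM Luciferin-ME EGE (Km level) over 60 min at room temperature after NADPH regeneration addition. Data normalized to full inhibition by 1.43 uM quinidine.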

The target of test [7] is Cytochrome P450 2C19 (Homo sapiens) (UniProt P33261). In words: qHTS Assay for Inhibitors and Substrates of Cytochrome P450 2C19 (AID 899). Also: nearly all actives have a fitted effect of over 60% in size. Also: potency is read from the fitted curve at half-maximal effect. Put shortly: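 In 50mM KPO4, the reaction held 5nM enzyme and KM-level (10uM) Luciferin-H EGE; it ran 60 min at 37C after NADPH regeneration and a 10 min compound preincubation. Luminescence values were scaled to 57uM ketoconazole as complete inhibition.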

Test [8] in a line: qHTS Assay for Identification of Small Molecule Agonists for Hypoxia Response Element Signaling Pathway (AID 914; active = well fitted activation curve with a large enough effect in the signal ratio, with a control signal flat, not every such curve was filed as active; the % refers to the signal ratio; also: % of control where 0% means no effect). The settings on record: ME-180 (cervical carcinoma) HRE-bla reporter, beta-lactamase ratio, CoCl2, 17 h; activation: hits give high values. Put shortly:
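HRE-bla ME-180 assay for agonist-like enhancement of an EC50 CoCl2 stimulus: 17 h at 37 degrees Celsius, CCF4 for 2.5 h, ratiometric 460/530 nm signal converted to %Activity and fitted to AC50.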

Test [9] can be described thus: S16 Schwann cell PMP22 intronic element beta-lactamase assay (AID 624044; calls by dose curve;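 also: 0% = DMSO and -100% = potassium clavulanate positive control; nearly all actives have a fitted effect of over 15% in size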). The gist of the method: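 Beta-lactamase reporter under a PMP22 intronic regulatory element in stable S16 rat Schwann cells; 24 h compound exposure. 460 nm blue signal normalized between DMSO (0%) and potassium clavulanate, with 535 nm FRET tracking viability; curves classed by r2 and response.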

A further test deals with DFO2036. As to the kind of experiment: qHTS profiling for inhibitors of Plasmodium falciparum proliferation (AID 504749).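 Also: 0% = DMSO vehicle and full inhibition = artemisinin control; nearly all actives have a fitted effect of over 60% in size.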 The settings on record: P. falciparum in erythrocytes, SYBR Green DNA, 72 h; series mostly up to 12.8 µM. Put shortly:
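Fluorescence of SYBR Green-bound parasite DNA, read at 485/535 nm, served as the growth measure. Infected erythrocytes were cultured with compound 72 h; artemisinin (0.29 uM) and DMSO wells defined the normalization range.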

The nature of test [10]: Confirmation and Secondary Assay for Modulators of Hemoglobin Beta Chain Splicing at IVS2 654 locus (AID 910).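 Also: per-well total GFP intensity by laser scanning cytometry after 2-day treatment; % of control where 0% means no effect.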 The gist of the method: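 HeLa cells stably carrying EGFP interrupted by mutant beta-globin IVS2-654 intron (CMV-driven) were treated with compound for 2 days at 37C; corrected splicing was scored as total peak GFP intensity per well (488 nm excitation, 500-520 nm emission).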

Test [11] can be described thus: Confirmation and Secondary Assay for Modulators of Hemoglobin Beta Chain Splicing at IVS2 705 locus (AID 930).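 Also: HeLa cells stably expressing the EGFP-705 splicing reporter; GFP fluorescence per well restored by corrected splicing of the IVS2-705 intron in EGFP; % of control where 0% means no effect.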 The gist of the method: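 HeLa IVS2-705 EGFP reporter cells, 500/well, compound 2 d at 37C; correct splicing yields fluorescent EGFP. Control: 500 nM antisense PNA. Read-out: total peak GFP intensity.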

Molecules are shown by their SMILES. Where “and” joins values, the source holds several entries; their conditions need not be identical. Equal values may be shown once. Values without a mark were called inactive. Results filed as inconclusive are left out. Calls of active or inactive are those of the source. Unless noted, calls follow the shape of the dose curve; as a rule, active = well fitted curve in the direction sought with a large enough effect; inconclusive = small, poorly fitted or top-dose-only effect, or another doubt; inactive = no such curve, though single readings can be large; an effect the other way counts as inactive or inconclusive.

Sequence of Muscarinic acetylcholine receptor M1 (Rattus norvegicus) (P08482 whole entry, looked up): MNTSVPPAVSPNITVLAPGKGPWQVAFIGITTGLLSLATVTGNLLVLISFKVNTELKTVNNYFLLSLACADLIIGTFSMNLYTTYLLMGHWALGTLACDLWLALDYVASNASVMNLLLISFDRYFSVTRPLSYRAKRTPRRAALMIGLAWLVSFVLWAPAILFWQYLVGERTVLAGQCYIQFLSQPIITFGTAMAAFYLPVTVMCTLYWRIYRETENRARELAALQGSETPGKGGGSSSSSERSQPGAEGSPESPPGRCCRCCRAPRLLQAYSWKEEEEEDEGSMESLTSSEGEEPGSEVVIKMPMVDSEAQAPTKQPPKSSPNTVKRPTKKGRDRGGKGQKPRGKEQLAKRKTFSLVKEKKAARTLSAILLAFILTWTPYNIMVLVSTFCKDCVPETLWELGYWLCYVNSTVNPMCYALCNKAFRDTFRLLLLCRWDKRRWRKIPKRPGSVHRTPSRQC
Sequence of Cytochrome P450 2C19 (Homo sapiens) (P33261 whole entry, looked up): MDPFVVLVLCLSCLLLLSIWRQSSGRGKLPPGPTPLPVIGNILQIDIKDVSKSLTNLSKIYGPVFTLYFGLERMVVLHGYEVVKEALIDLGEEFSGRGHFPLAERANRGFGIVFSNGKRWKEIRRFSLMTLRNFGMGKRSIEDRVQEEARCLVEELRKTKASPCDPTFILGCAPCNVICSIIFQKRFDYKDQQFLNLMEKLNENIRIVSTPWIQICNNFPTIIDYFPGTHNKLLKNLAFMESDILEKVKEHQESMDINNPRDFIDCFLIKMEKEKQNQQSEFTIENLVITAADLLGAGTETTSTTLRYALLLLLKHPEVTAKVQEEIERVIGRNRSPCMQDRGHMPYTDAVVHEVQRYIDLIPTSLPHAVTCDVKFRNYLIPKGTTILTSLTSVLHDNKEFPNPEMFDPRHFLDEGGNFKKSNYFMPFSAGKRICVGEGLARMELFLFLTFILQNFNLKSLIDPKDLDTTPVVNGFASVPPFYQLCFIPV
Sequence of Cytochrome P450 3A4 (Homo sapiens) (P08684 whole entry, looked up): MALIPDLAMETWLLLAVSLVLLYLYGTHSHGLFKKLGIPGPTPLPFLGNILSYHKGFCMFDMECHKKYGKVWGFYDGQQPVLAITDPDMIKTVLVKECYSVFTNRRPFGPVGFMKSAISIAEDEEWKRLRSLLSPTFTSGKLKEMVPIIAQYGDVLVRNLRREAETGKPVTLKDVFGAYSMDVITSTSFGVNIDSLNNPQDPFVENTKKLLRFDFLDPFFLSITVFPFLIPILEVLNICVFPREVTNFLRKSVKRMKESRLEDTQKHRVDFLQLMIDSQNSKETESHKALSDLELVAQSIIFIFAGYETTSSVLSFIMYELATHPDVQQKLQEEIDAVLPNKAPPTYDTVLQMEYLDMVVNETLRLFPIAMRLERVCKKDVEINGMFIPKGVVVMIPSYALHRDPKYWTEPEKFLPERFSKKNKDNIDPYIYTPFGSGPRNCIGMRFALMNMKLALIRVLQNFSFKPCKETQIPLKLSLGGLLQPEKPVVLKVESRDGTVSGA
Sequence of Cytochrome P450 2D6 (Homo sapiens) (P10635 whole entry, looked up): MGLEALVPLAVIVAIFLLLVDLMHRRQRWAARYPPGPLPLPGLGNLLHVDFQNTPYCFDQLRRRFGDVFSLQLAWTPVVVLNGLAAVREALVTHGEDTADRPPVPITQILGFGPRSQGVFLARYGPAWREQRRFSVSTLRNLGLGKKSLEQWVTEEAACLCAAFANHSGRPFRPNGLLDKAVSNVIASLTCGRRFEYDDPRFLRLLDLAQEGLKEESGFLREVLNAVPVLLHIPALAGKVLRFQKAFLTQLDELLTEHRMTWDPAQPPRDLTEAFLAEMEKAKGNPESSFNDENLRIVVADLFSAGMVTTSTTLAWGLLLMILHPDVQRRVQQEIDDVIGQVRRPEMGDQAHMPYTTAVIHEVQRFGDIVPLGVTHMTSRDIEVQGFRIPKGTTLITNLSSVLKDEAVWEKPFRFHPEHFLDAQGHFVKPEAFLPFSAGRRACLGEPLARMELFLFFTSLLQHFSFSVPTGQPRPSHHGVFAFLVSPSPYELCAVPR
Sequence of Cytochrome P450 2C9 (Homo sapiens) (P11712 whole entry, looked up): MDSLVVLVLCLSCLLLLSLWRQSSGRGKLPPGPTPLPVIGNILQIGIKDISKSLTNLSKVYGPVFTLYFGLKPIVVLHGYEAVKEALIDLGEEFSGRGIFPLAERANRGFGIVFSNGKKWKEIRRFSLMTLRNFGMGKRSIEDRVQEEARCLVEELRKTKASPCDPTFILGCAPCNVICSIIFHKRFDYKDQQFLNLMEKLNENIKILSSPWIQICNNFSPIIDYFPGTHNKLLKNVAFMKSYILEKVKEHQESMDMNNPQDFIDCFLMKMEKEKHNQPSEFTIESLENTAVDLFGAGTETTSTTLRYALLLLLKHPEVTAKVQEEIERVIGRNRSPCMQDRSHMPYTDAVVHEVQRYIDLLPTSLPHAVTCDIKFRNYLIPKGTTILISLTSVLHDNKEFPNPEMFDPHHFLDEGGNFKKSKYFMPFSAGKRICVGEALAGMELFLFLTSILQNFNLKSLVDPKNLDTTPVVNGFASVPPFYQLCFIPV

For the molecule `CC(=O)O[C@]1(C(C)=O)CC[C@@H]2[C@@H]3C=C(Cl)C4=CC(=O)[C@H]5C[C@@H]5[C@]4(C)[C@H]3CC[C@]21C`, the Potency entry in [1] was “inactive”.
For the molecule `CN(C)[C@@H]1C(=O)C(C(N)=O)=C(O)[C@]2(O)C(=O)C3=C(O)c4c(O)ccc(Cl)c4[C@H](O)[C@H]3C[C@@H]12`, the Potency result in test [2], in [3], in test [4] and in [5] was “inactive” throughout.
As for `C[C@H](NCCc1ccc(O)cc1)[C@@H](O)c1ccc(O)cc1`, the Potency result in [3] is “inactive”. Further, the Potency in [4] is 12.6 µM (active).
`c1ccc([C@@H]2CN3CCSC3=N2)cc1`: the Potency entry in test [5] was “inactive”.
For `C[C@@]12CCC(=O)C=C1CC[C@H]1[C@H]3CC[C@](O)(C(=O)CO)[C@]3(C)CC(=O)[C@@H]12`, the Potency result in test [2], in test [6] and in test [7] was “inactive” each time.
Regarding `C[C@@H](COc1ccccc1)N(CCCl)Cc1ccccc1`, the Potency in test [6] is 0.158 µM (active); in test [7] it was 2 µM (active).
On to `COc1cc(=O)n(C)c2c(OC[C@@H](O)C(C)(C)O)cccc12`, for which the Potency result in test [2], in test [6], in test [7], in test [4] and in test [5] was “inactive” throughout.
Turning to `CN1C(=O)CC[C@@H]1c1cccnc1`, the Potency result in [2], in [6], in test [3], in [7], in [4] and in test [5] was “inactive” each time.
With `C[C@@]12CCC(=O)C=C1CC[C@@H]1[C@@H]2[C@H](O)C[C@]2(C)[C@@H]1CC[C@]2(O)C(=O)CO`, the Potency entry in test [2], in [6] and in test [7] was “inactive” in each case.
Consider `O=C(C1CCCCC1)N1CC(=O)N2CCc3ccccc3[C@@H]2C1`, for which the Potency result in test [2] and in [6] was “inactive” in each case.
With `O=C(c1ccccc1)c1ccc2n1CC[C@H]2C(=O)O`, the Potency result in [5] is “inactive”.
Turning to `O=C(O)/C=C\c1ccc(O)c(O)c1`, the Potency result in test [2], in test [6] and in test [7] was “inactive” throughout.
For the molecule `CCCCCN(CCCCC)C(=O)[C@H](CCC(=O)O)NC(=O)c1ccc(Cl)c(Cl)c1`, the Potency in test [2] is 3.98 µM (active). Besides, the Potency entry in [3], in test [4] and in test [5] was “inactive” throughout.
Regarding `Cc1cccc(C)c1OC[C@H](C)N`, the Potency result in test [2], in test [1] and in [5] was “inactive” in each case. Further, the Potency in [3] was 0.794 µM (active). The activation in test [8] is -2.33% and -23.1%.
`N[C@@H](CO)C(=O)NNCc1ccc(O)c(O)c1O`: the Potency entry in test [3], in [4] and in test [5] was “inactive” in each case.
On to `O[C@@](CCN1CCCCC1)(c1ccccc1)C1CCCCC1`, for which the Potency in test [6] was 5.01 µM (active) and 1.26 µM (active).
In the case of `CC(=O)OCC1=C(C(=O)O)N2C(=O)[C@@H](NC(=O)Cc3cccs3)[C@@H]2SC1`, the activation in [8] was -3.21% and -0.503%. Also, the Potency result in test [4] and in test [5] was “inactive” each time.
On to `CC[C@]1(C)CC(=O)NC1=O`, for which the Potency result in test [3] is “inactive”. The call in test [9] was inactive.
Take `CN1Cc2c(N)cccc2[C@H](c2ccccc2)C1`: the Potency in test [6] was 6.31 µM (active). Further, the Potency entry in [5] is “inactive”.
With `C=CCc1ccccc1OC[C@H](O)CNC(C)C`, the Potency in test [6] is 6.31 µM (active); in [3], 3.16 µM (active). Also, the Potency entry in [5] was “inactive”.
Take `CC[C@H](NC(C)C)[C@H](O)c1ccc(O)c(O)c1`: the Potency entry (in test [4]; in [5]; in the test with DFO2036) was “inactive” in each case.
For `C[C@@H]1c2cccc(O)c2C(O)=C2C(=O)[C@@]3(O)C(O)=C(C(N)=O)C(=O)[C@@H](N(C)C)[C@@H]3[C@@H](O)[C@@H]21`, the Potency result in test [4] and in test [5] was “inactive” in each case. Also, the molecule was called inactive in test [9].
In the case of `C[C@@H]1COc2c(N3CCN(C)CC3)c(F)cc3c(=O)c(C(=O)O)cn1c23`, the Potency entry (in test [5]; in the test on DFO2036) was “inactive” in each case.
On to `CC(C)(Oc1ccc([C@@H]2CC2(Cl)Cl)cc1)C(=O)O`, for which the Potency result in [3] is “inactive”. The activation in test [8] is -18.9%.
As to `CC(=O)N(CC(O)CN(C(C)=O)c1c(I)c(C(=O)NC[C@@H](O)CO)c(I)c(C(=O)NC[C@@H](O)CO)c1I)c1c(I)c(C(=O)NC[C@@H](O)CO)c(I)c(C(=O)NC[C@@H](O)CO)c1I`, the Potency entry in the test with DFO2036 is “inactive”.
With `C[C@@](N)(Cc1ccc(O)cc1)C(=O)O`, the Potency entry in [1] and in [10] was “inactive” each time. The molecule was called inactive in test [11].
In the case of `CC1=C(C(=O)O)N2C(=O)[C@@H](NC(=O)[C@@H](N)c3ccccc3)[C@@H]2SC1`, the Potency result in test [3] is “inactive”.
Take `CN1[C@@H](CC(=O)c2ccccc2)CCC[C@@H]1C[C@@H](O)c1ccccc1`: the Potency entry in [2] and in [7] was “inactive” in each case. Besides, the Potency in test [6] is 251 nM (active) and 79.4 nM (active) and 10 nM (active).
Take `CCN[C@@H]1C[C@H](C)S(=O)(=O)c2sc(S(N)(=O)=O)cc21`: in the test with DFO2036, the Potency entry was “inactive”.
On the same count and under the same terms, the value for `C[C@@H](C(=O)O)c1ccc(C(=O)c2cccs2)cc1` was “inactive”.
For the molecule `C[n+]1ccccc1/C=N\O`, the call in test [9] was inactive. Further, the Potency entry with DFO2036 was “inactive”.
